Bioassay records as filed in PubChem.
The list is not random: actives were taken first. Their share in the collection is about 10%.
CtBP-E1A blk – inhibitors of CtBP/E1A interaction | AlphaScreen GST-E1A/His-CtBP binding, 1536-well; active compounds read low | activity change, % (test concentration not listed) | actives 0.49% (n = 340,000) | AID 651724; in the data active = activity change below about -65%; inconclusive = mostly about -30% to -63%
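Homogeneous bead-based format: GST-tagged E1A captured on glutathione donor beads, His-tagged CtBP on nickel acceptor beads; compounds precede bead addition by 2 h at 37 °C.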
Six1-Eya2 blk – blocks human Six1 binding to Eya2; Q15475+O00167; AlphaScreen GST-Six1/His-Eya2 binding, biochemical; active compounds read low; activity change, % (test concentration not listed); actives 0.56% (n = 360,000); AID 651725; in the data active = activity change below about -65%; inconclusive = mostly about -30% to -63%
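AlphaScreen with GST-Six1 and His-Eya2 (5X mix: 250 nM and 500 nM), glutathione donor and nickel acceptor beads; buffer 50 mM Tris pH 8.0, 300 mM NaCl, 1 mM TCEP; 1 h at 37 C in the dark.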
JMJD2A Tudor – blocks the human JMJD2A Tudor domain; O75164; AlphaScreen JMJD2A-Tudor / H3K4me3 peptide binding; Potency, µM (doses to about 114 µM), hits mostly inhibitors; actives 4.4% (n = 390,000); AID 504339; note: nearly all actives have a fitted effect of over 50% in size
HP1b chromo inh – inhibitors of HP1-beta chromodomain binding to methylated histone tails; actives 0.56% (n = 390,000); Potency, µM (series often up to 114 µM), most hits filed as inhibitors; AID 540317; AlphaScreen HP1-beta / biotin-H3K9me3 peptide binding; note: nearly all actives have a fitted effect of over 70% in size
Target sequence (P83916 whole entry, looked up): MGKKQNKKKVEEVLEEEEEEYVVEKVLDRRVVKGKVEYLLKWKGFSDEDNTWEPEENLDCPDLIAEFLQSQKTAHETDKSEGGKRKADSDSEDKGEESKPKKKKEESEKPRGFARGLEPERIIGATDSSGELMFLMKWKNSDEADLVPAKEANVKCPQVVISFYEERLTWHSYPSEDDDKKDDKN
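Compound inhibition of the preformed complex between 50 nM HP1-beta and 50 nM biotinylated H3K9me3 peptide was read by AlphaScreen. Buffer was PBS pH 7.4 with 0.01% Tween-20. Incubations ran 30 min at room temperature, with 10 ug/mL donor/acceptor beads.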
G9a inh – inhibitors of human histone lysine methyltransferase G9a | actives 8.8% (n = 350,000) | Potency, µM (doses to about 102 µM), hits mostly inhibitors | G9a H3K9 monomethylation, AlphaScreen, 2 h | AID 504332 | Q96KQ7; note: nearly all actives have a fitted effect of over 75% in size
Target sequence (Q96KQ7 913-1193 limits assumed): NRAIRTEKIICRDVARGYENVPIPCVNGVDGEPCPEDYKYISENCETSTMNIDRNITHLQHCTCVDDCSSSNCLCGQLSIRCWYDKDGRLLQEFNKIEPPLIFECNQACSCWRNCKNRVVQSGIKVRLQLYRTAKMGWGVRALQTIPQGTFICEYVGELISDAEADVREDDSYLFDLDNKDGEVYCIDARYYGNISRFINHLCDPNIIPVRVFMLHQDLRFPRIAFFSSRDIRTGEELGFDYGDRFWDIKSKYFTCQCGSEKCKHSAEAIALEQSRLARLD
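Quantitative HTS format: methyltransferase activity on a biotin-tagged H3K9 peptide is measured by AlphaScreen, using a rabbit anti-monomethyl-H3K9 antibody with streptavidin donor and anti-IgG acceptor beads. Final levels are 20 nM enzyme, 500 nM peptide, 20 uM SAM; 2 h RT.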
BAZ2B block – blocks human BAZ2B | Q9UIF8 | AlphaScreen BAZ2B-H3K14Ac peptide displacement | Potency, µM (top dose mostly 114 µM), hits mostly inhibitors | actives 4.4% (n = 360,000); note: nearly all actives have a fitted effect of over 60% in size
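Compounds, titrated to a top concentration of 110 uM, were incubated 30 min at room temperature with preformed BAZ2B/acetyl-K14 H3 peptide complex (50 nM each). Proximity signal was measured by AlphaScreen after 20 min with beads.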
Hits are given with their value; n = inactive; u = inconclusive; x = no result given; ! = repeats disagree; [ ] = remark or other dose. Unless noted, calls come from the whole dose curve; as a rule, active = well fitted inhibition curve with a large enough effect; inconclusive = small, poorly fitted or top-dose-only effect; inactive = no such curve, though single readings can be large or run the other way.

SMILES | CtBP-E1A blk | Six1-Eya2 blk | JMJD2A Tudor | HP1b chromo inh | G9a inh | BAZ2B block
O=C(O)c1ccc(NC(=O)C2(c3ccccc3)CCOCC2)cc1 | n | n | n | n | n[12.7 µM] | n
N#Cc1ccccc1S(=O)(=O)N1CCN(S(=O)(=O)c2ccc3c(c2)OCCO3)CC1 | x | x | n | x | x | x
CNC(=O)c1ccc(Nc2nnc(-c3ccc(C)c(S(=O)(=O)N4CCOCC4)c3)c3ccccc23)cc1 | x | x | n | n | n | n
O=C(CN1CCN(C(=O)c2cccc(S(=O)(=O)N3CCCC3)c2)CC1)Nc1cccc(F)c1 | n | n | n | n | 56µM | n
O=C(Nc1ccccc1)Nc1ccc2snnc2c1 | n | n | n[11.4 µM] | n | n | n
COc1ccccc1/C=C/C=N/n1c(-c2ccc(Cl)cc2)n[nH]c1=S | n | n | 89µM | u | x | u
Cc1c(O)c(CN(C)C)cc2c1oc(=O)c1ccccc12 | n | n | n | n | u | n
O=C(COC(=O)c1ccccc1Nc1ccccc1)NCc1ccccc1Cl | n | n | n | n | n | n
CCOC(=O)c1ccc(NC2c3ccccc3C(=O)N2c2ccccn2)cc1 (configuration not stated) | n | n | n | n | 50µM | n
CCOc1cc(/C=C2/SC(=S)N(Cc3ccccc3)C2=O)ccc1O | x | n | 50µM | u | 45µM | 22µM
COc1cc(NC(C)=O)c2ncccc2c1Br | n | n | x | x | x | x
COC(Cc1ccccc1N1CCCC1=O)OC | n | n | n | n | 56µM | u
O=S(=O)(c1ccc2c(c1)OCCO2)N1CCN(S(=O)(=O)c2cc(F)c(Br)cc2F)CC1 | x | x | n | x | x | x
Cc1ccc(C2=NN(C(=O)CSc3nnnn3C)C(c3ccco3)C2)cc1 (configuration not stated) | n | n | n | n | 0.891µM | n
CCOc1cc(/C=C2\SC(=O)N(c3ccc(O)cc3)C2=O)ccc1O | n | n | n | n | n[12.7 µM] | n
CC(=O)N1CCc2cc(Br)cc(S(=O)(=O)CCC(=O)NCc3ccc(F)cc3)c21 | x | x | n | n | n | n
O=C(O)C(O)c1ccco1 (configuration not stated) | x | u | 22µM | u | 11µM | 8.9µM
N#C/C(=C\c1ccccc1Cl)C(=O)Nc1ccccn1 | n | n | n | n | n | n
COc1ccc(/C=C/C(=O)c2ccccn2)cc1 | n | n | n | n | 39.8µM | u
O=C1SC(c2ccccc2)=C/C1=C\N1CCCCC1 | n | n | 50.1µM | u | n[0.0925 µM] | 50.1µM
O=C(Oc1cccc2cccnc12)c1cccc(N2C(=O)C3C4CCC(C4)C3C2=O)c1 (configuration not stated) | n | -86.8 | 70.8µM | n | 0.794µM | 10µM
Cc1ccc(CN(C(=O)COc2cc(C)c(Cl)c(C)c2)c2ccccn2)o1 | x | x | n | n | n | n
COc1ccccc1NS(=O)(=O)c1cc(N)ccc1N1CCCCC1 | x | n | 56µM | n | 4µM | u
CCCN1C(=O)C(Cc2nc3ccccc3c(=O)n2-c2cccc(C)c2)c2ccccc21 (configuration not stated) | x | x | n | n | n | n
CCC(C(=O)Nc1nc(C)c(C)s1)c1ccccc1 (configuration not stated) | n | n | n | n | n[0.501 µM] | 50µM
SMILES | CtBP-E1A blk | Six1-Eya2 blk | JMJD2A Tudor | HP1b chromo inh | G9a inh | BAZ2B block
CC(C)(C)OC(=O)N(c1cccc2cccnc12)S(=O)(=O)c1ccccc1Br | x | x | n | n | x | x
COc1ccccc1NC(=O)CSc1n[nH]c(-c2ccco2)n1 | n | n | n | n | x | x
O=[N+]([O-])/C(C(Cl)=C(Cl)Cl)=C1\Nc2ccccc2O1 | n | n | 40µM | u | 35µM | 50µM
CC(C)(C)N1CSC(=S)N(Cc2ccccc2)C1 | n | n | n | n | u | n
C=CCn1c(SCc2n[nH]c(=S)n2-c2ccccc2)nnc1-c1ccccc1 | x | n | 11.2µM | n | 11.2µM | n
COc1cccc(-c2nnc3n(Cc4ccc(C)cc4)c(=O)c4ccccc4n23)c1O | x | x | n | n | n | n
Cc1ccc(S(=O)(=O)N(C)C)cc1NC(=O)Nc1ccccc1F | n | n | n | n | 50µM | n
CCCCn1c(=O)c2oc3ccccc3c2n(CC(=O)Nc2ccc(CC)cc2)c1=O | x | x | n | n | n | n
O=C(Cn1cnc([N+](=O)[O-])n1)N/N=C/c1ccc(O)cc1O | -96 | -92 | 63µM | n | n | 28µM
COc1ccc(Nc2nc(N)nc(CSC(=S)N3CCN(C)CC3)n2)cc1 | x | n | n | n | x | u
COc1ccc(CNCc2cn(-c3cccc(F)c3)nc2-c2ccc(C)o2)cc1 | n | n | u | n | 45µM | u
COc1ccc(C=CC(=O)c2ccc(OC)c(OC)c2O)cc1OC | n | n | 50µM | u | x | x
CCc1ccc(C(=O)c2cn(CC(=O)Nc3ccc(F)cc3)c3cc4c(cc3c2=O)OCO4)cc1 | x | x | u | n | n | u
COc1ccc(N2C(=O)[C@@H]3[C@H](C2=O)[C@H]2c4ccccc4C=CN2[C@@H]3C(=O)Nc2ccccc2)cc1 | n | n | u | n | 8.9µM | n
O=C(CSc1ccc2nnc(-c3ccncc3)n2n1)NCc1ccco1 | n | n | n | n | n | n
N#CC(c1cccc(Cl)c1)c1ccc2c(C(F)(F)F)cc(C(F)(F)F)nc2n1 (configuration not stated) | u | u | 28.2µM | 10µM | 14.1µM | 10µM
CC(=Nc1ccccc1)C1=C(O)CSC1=O | n | n | n | n | 50µM | u
CN1CCN(c2oc(-c3ccccc3F)nc2S(=O)(=O)c2ccc(Cl)cc2)CC1 | n | n | u | n | x | 35µM
O=c1[nH]c2c(s1)C(c1ccco1)C1C3CCC(C3)C1S2 (configuration not stated) | n | n | u | n | 7.94µM | 50.1µM
COc1ccc(C)cc1NC(=O)C(Sc1nnc(Nc2cc(C)ccc2OC)s1)c1ccccc1 (configuration not stated) | n | n | u | n | 3.55µM | n
CCOc1ccc(NC(=O)c2cnc(N3CCCC3)nc2C)cc1 | x | x | n | n | n | n
CC(C)C(C(=O)Nc1ccccc1F)N1C(=O)c2ccccc2C1=O (configuration not stated) | n | n | n | n | x | x
Cc1ccc2[nH]c(=O)c(CN(Cc3cccs3)S(=O)(=O)c3ccc4c(c3)OCCO4)cc2c1 | n | n | n | n | 1µM | n
C[n+]1ccccc1N1CCN(c2ccccc2Cl)CC1 | n | n | 79µM | n | 4µM | n
